The results in this text go back to PubChem BioAssay.

This test in a line: probe aCHRDL2 binding to arrayed compounds – biochemical, biotinylated probe, 635/667 nm fluorescence, primary screen (AID 1100). Conditions: small-molecule microarray, higher = more signal.
Molecule `CC[C@@H]1[C@@H]2C3C(=O)N(CC)C(=O)C3CC(=O)[C@@H]2[C@H](c2ccc(C)cc2)N1S(=O)(=O)c1ccc(C)cc1` (stereo not given in full) registered a composite z-score of 0.246.
Turning to `C=CCNC(=O)[C@@H]1[C@H]2C(=O)O[C@H](c3ccccc3)[C@H](c3ccccc3)N2[C@H](c2ccc(O)cc2)[C@@]12C(=O)Nc1ccc(C#CCCO)cc12`, the composite z-score came to 0.216.
`O=C1NC(=O)C2C1C=CC(C(O)c1ccc(-c3ccccc3)s1)N2Nc1ccccn1` (stereo not given) registered a composite z-score of 1.25.
On to `OCCCC1=CC(c2cccs2)N(Cc2cccc(OC(F)(F)F)c2)CC1` (stereo not given), for which the composite z-score is -0.138.
For the molecule `O=C1OCC=C[C@H]2OC34C=CCN(CCN5CCOCC5)C(=O)[C@H]3N(CCCCCO)C(=O)[C@@H]4[C@@H]12` (stereo not given in full), the composite z-score is -0.227.
The figure for `CCCN1C(=O)[C@@]2(Cc3ccccc3)N=C(c3ccc(OCCCO)cc3)O[C@H]2c2ccccc21` is 0.707.
The figure for `C[N+](C)(C)CCCC[C@@H]1NC(=O)[C@@H]2C[C@H](C(=O)O)[C@H](c3cccc(OCCO)c3)N2C1=O` is 0.667; for `C/C=C/[C@@H](CCn1cc([C@H](O)c2ccccc2)nn1)[Si](C)(C)c1ccc(OC)cc1` it is 0.476.
The figure for `CCN(CC)c1ccc(N2CC=CC34O[C@@H]5/C=C\CCCOC(=O)C5[C@H]3C(=O)N(CCCCCCO)[C@@H]4C2=O)cc1` (stereo not given in full) is 0.733.
`COC(=O)[C@@]1(Cc2ccc(OC)cc2)[C@H]2c3cc(C(=O)N4CCCC4)n(CCF)c3C[C@H]2CN1C(=O)c1ccccc1` came in with a composite z-score of 1.56.
